SMILES strings stand for the structures. Results filed as inconclusive are left out. Entries that show only a call come without a potency. Activity calls are given as the source filed them. Calls come from the whole dose curve; as a rule, active = well fitted inhibition curve with a large enough effect in the polarisation, with a control signal flat (not every such curve was filed as active); inconclusive = small, poorly fitted or top-dose-only effect, or effect the other way, or a change in a side signal; inactive = no such curve, though single readings can be large or run the other way; the % refers to the polarisation.
Potency is the fitted concentration of half-maximal effect.

The assay can be described thus: Confirmation of Inhibitors Targeting the Menin-MLL Interaction in MLL Related Leukemias: Competition With Texas Red Labeled MLL-derived Mutant Peptide. Particulars: fluorescence polarization, Texas Red MLL peptide displacement; series mostly up to 94.6 µM. An excerpt:
qHTS Assay for Inhibitors Targeting the Menin-MLL Interaction in MLL Related Leukemias
NIH Chemical Genomics Center [NCGC]
NIH Molecular Libraries Probe Centers Network [MLPCN]
Assay Submitter (PI): Jolanta Grembecka, Tomasz Cierpicki, University of Virginia
Translocations of the MLL (Mixed Lineage Leukemia) gene are frequently found in human leukemias affecting both children and adults. Fusion of MLL to one of more than 60 genes results in generation of oncogenic proteins upregulating Hox genes, which are vital to blood cell development. Patients harboring fusion of the MLL gene suffer from aggressive leukemias and respond poorly to available therapies. All of the oncogenic fusion proteins have a preserved N-terminal fragment of MLL that has been identified to interact with menin. It has been recently discovered that association with menin is critical to the leukemogenic activity of the MLL fusion oncoproteins. Selective targeting of the menin-MLL interaction could provide an attractive therapeutic approach to develop novel drugs for MLL-related leukemias. Small molecules blocking the menin-MLL interaction should reverse the oncogenic potential of MLL fusion proteins.
We have developed and optimized a fluorescence polarization-based assay for the identification of Menin-MLL inhibitors. The assay was run employing two different MLL-derived peptides. The present assay uses a 12 amino acid peptide labeled with fluorescein at its N-terminus. This peptide consists of the menin high affinity binding motif from MLL and is potently bound by menin. Another peptide with a mutated sequence, labeled with Texas Red, was used in parallel as a less stringent screen for inhibitors.
The present assay was run to confirm the activity of hits from the primary screen using the peptide with a mutated sequence, labeled with Texas Red.
The Menin protein, the MLL-wild type (w.t.) derived peptide (N-terminal 12 amino acids), the MLL-derived peptide labeled with Texas Red and the MLL-w.t. peptide labeled with Fluorescein were kindly supplied by laboratory of Dr. Jolanta Grembecka, University of Virginia. All protein and peptide solutions were stored in single use aliquots at -80C. The Eu3+ Cyrptate-conjugated mouse monoclonal antibody anti-6 Histidine (Eu3+-AB) and the Streptavidin-XL665 conjugate (XL665) were purchased from Cisbio International (Bedford, MA). All antibody and XL665 conjugate solution stocks were stored in single use aliquots at -20C. The Buffer components for all assays were purchased from Sigma-Aldrich (St. Louis, MO) and Invitrogen (Carlsbad, CA).
1. FP reaction buffer: 50 mM Tris-HCl pH 7.5, 50 mM NaCl, 1mM DTT.
Before use, 0.05% BSA is added.
2. Menin protein, MLL-w.t. labeled with fluorescein, MLL-mutant peptide labeled with texas red.
Stored in singe use aliquots at -80C.
3. MLL-w.t. unlabeled peptide as positive control: 10 uM final in FP buffer.
1. Prepare Menin at 200 nM, MLL-w.t.-fluorescein at 25 nM, and MLL-mutant-texas red at 50 nM mixture in FP buffer.
2. Prepare Menin at 200 nM, MLL-w.t.-fluorescein at 25 nM, MLL-mutant-texas red at 50 nM, and 10 uM MLL-w.t. unlabeled mixture in FP buffer.
3. Prepare MLL-w.t.-fluorescein at 25 nM and MLL-mutant-texas red at 50 nM mixture in FP buffer.
3. Dispense 4 ul per well of reagent in step 1 in columns 2, 4 - 48 in a black 1536 well plate, dispense 4 ul per well of reagents from steps 2 and 3 in columns 1 and 3 respectively. Incubate plate at ambient for 15 minutes.
4. Transfer 23 nl per well of compound to plate and incubate at ambient for 1 hr.
5. Read fluorescence polarization for each label using the PerkinElmer Envision.
Envision protocol for fluorescein: FITC FP Dual Enh Mirror, Excitation filter 480, Emission filter (1) P-pol 535, Emission filter (2) S-pol 535
Envision protocol for texas red: FP Dual Enh Mirror, Excitation filter 555, Emission filter (1) P-pol 632, Emission filter (2) S-pol 632
For orientation: Polarisation of emitted light reports the rotation of a fluorescent probe.
As for `Cc1cc(C)c2c(=O)cc(C(=O)NCc3ccccc3)oc2c1`, the Potency entry is “inactive”.

Consider `Cc1nc(N2CCN(C)CC2)c2c3c(sc2n1)CCCC3`, for which the Potency is 126 µM (active).

For the compound `O=C(Nc1nccs1)C(Br)C(Br)c1ccccc1` (stereo not given), the Potency result was “inactive”.

`COc1ccc(/C=C(\C#N)C(=O)NCc2ccccc2)cc1`: the Potency result is “inactive”.

On to `COc1ccc(N(CC(=O)NC2CC3CCC2C3)S(=O)(=O)c2ccc(C)cc2)cc1OC` (stereo not given), for which the Potency result was “inactive”.

For `COc1cccc(OC)c1NC(=O)CN1CCN(C)CC1`, the Potency result is “inactive”.

For `CCC(C)CCCCC(=O)NC(CCN)C(=O)NC(C(=O)NC(CCN)C(=O)NC1CCNC(=O)C(C(C)O)NC(=O)C(CCN)NC(=O)C(CCN)NC(=O)C(CC(C)C)NC(=O)C(Cc2ccccc2)NC(=O)C(CCN)NC1=O)C(C)O` (stereo not given), the Potency was 7.08 µM (active).

For the compound `CN(C)c1ccc(C2CC(=O)C=C(Nc3ccccc3N)C2)cc1` (stereo not given), the Potency was 63.2 µM (active).

On to `Cc1nn(-c2ccccc2)c2nc(N)c(C(N)=O)cc12`, for which the Potency entry is “inactive”.

Consider `CCCc1cc(=O)oc2c3c(c(Cl)cc12)OCN(CCCO)C3`, for which the Potency result was “inactive”.

Regarding `Cc1cnc(NC(=O)C2C(=O)c3ccccc3S(=O)(=O)N2C)s1` (stereo not given), the Potency result is “inactive”.

Regarding `CC(NC(=O)c1cnc2ccccc2n1)c1ccccc1` (stereo not given), the Potency entry is “inactive”.

As to `Cc1ccccc1-c1cncnc1NC1CCNCC1`, the Potency is 126 µM (active).

For `O=C(Cn1c(=O)c2c3c(sc2n(Cc2ccccc2)c1=O)CCCC3)NCCO`, the Potency entry was “inactive”.

Regarding `COc1ccc(CNC(=O)C(c2ccc(O)cc2)N(Cc2ccco2)C(=O)c2snc(C(N)=O)c2N)cc1` (stereo not given), the Potency result was “inactive”.

Take `O=C1CCNc2c(Cl)cc(Cl)cc21`: the Potency result is “inactive”.

On to `NS(=O)(=O)c1ccc(NC(=O)c2ccc(S(=O)(=O)N3CCc4ccccc43)cc2)cc1`, for which the Potency was 20 µM (active).

Regarding `CCC(C)C1NC(=O)C(CCNCS(=O)(=O)O)NC(=O)C(NC(=O)C(CCNCS(=O)(=O)O)NC(=O)C(NC(=O)C(CCNCS(=O)(=O)O)NC(=O)CCCCC(C)C)C(C)O)CCNC(=O)C(C(C)O)NC(=O)C(CCNCS(=O)(=O)O)NC(=O)C(CCNCS(=O)(=O)O)NC(=O)C(C(C)CC)NC1=O` (stereo not given), the Potency entry was “inactive”.

For `O=C1Cc2ccccc2Sc2c(OCCN3CCCCC3)cccc21`, the Potency is 126 µM (active).

In the case of `N=C1c2ccccc2CN1c1ccc(N2CCOCC2)c(S(=O)(=O)Nc2ccc(Cl)cc2)c1`, the Potency was 141 µM (active).

Regarding `CCOc1ccccc1N(CC(=O)Nc1ccccc1C(=O)N1CCCC1)S(C)(=O)=O`, the Potency result was “inactive”.

On to `CC(=O)Nc1ccc(-c2cc3ccccc3o2)cc1`, for which the Potency result is “inactive”.

Regarding `CCc1nnc(NC(=O)C2(C)COC(c3ccc(OC)cc3)OC2)s1` (stereo not given), the Potency result was “inactive”.

Regarding `COc1cc2c(cc1NC(=S)NC(=O)c1c(OC)cccc1OC)oc1ccccc12`, the Potency was 11.2 µM (active).

With `C=C(C)CNC(=S)Nc1cccc2cnccc12`, the Potency entry was “inactive”.

Consider `CN[C@H]1[C@H](O)[C@@H](O[C@@H]2[C@H](O)[C@@H](O[C@H]3OC(CN)=CC[C@H]3N)[C@@H](N)C[C@H]2N)OC[C@@]1(C)O`, for which the Potency entry is “inactive”.

With `COc1cccc(NC(=O)N2CCCc3ccccc32)c1`, the Potency result was “inactive”.

As for `COc1ccc(OCCCn2ccnc2)cc1`, the Potency result was “inactive”.

Take `O=C(CC(Sc1ccc(Br)cc1)C(=O)O)c1ccc(F)cc1` (stereo not given): the Potency entry is “inactive”.

Take `COc1ccc(-c2cc(=O)c3c(O)cc(O)c(-c4cc(-c5cc(=O)c6c(O)cc(O)cc6o5)ccc4OC)c3o2)cc1`: the Potency entry was “inactive”.

On to `Cc1c(C(=O)OCC(=O)Nc2ccc(S(N)(=O)=O)cc2)oc2c1ccc1ccccc12`, for which the Potency result was “inactive”.

Regarding `CN(C)CCc1c[nH]c2ccc(CC3COC(=O)N3)cc12` (stereo not given), the Potency result was “inactive”.

As to `CCN1C(=O)c2ccccc2S(=O)(=O)c2ccc(C(=O)NCCCN(CC(C)C)CC(C)C)cc21`, the Potency entry was “inactive”.

Consider `CCCC(=O)NC(c1ccccc1Cl)c1ccc2cccnc2c1O` (stereo not given), for which the Potency entry was “inactive”.

For the compound `Cc1ccc(C#CC(C)(O)C(C)(C)C)cn1` (stereo not given), the Potency entry is “inactive”.

Regarding `CCOc1cc(CNCCc2ccc(S(N)(=O)=O)cc2)ccc1OCc1ccccc1`, the Potency is 70.8 µM (active).

For `Cc1ccccc1-c1n[nH]c(=S)n1C`, the Potency result is “inactive”.

Take `C[N+]1(CCNC(=O)/C=N/O)CCCCC1`: the Potency entry is “inactive”.

As to `O=C(/C=C/c1ccccc1)c1cccs1`, the Potency result was “inactive”.

For `O=C(Nc1cccn(Cc2c(Cl)cccc2Cl)c1=O)c1c(Cl)cccc1Cl`, the Potency entry was “inactive”.
